# In PubChem BioAssay AID1053197 (The Scripps Research Institute Molecular Screening Center, 2014):
# Out of some 370,000 compounds screened, about 2,600 (0.7%) were called active.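 The calls were made as follows: active = inhibition above a cutoff: mean of compounds within the control limits plus 3 SD of those (cut at about 17% in these data); inactive = the rest.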 The list comes from a sample in which actives are over-represented; it also holds similar structures and randomly drawn compounds.
# Target: Sialate O-acetylesterase (Homo sapiens) (UniProt Q9HAT2)
# Assay: human SIAE inhibitors, primary screen, biochemical, fluorescence polarization, FP-Rh probe, 1536-well HTS (AID 1053197);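 also: 0% = plate median of compound wells and 100% = probe without SIAE protein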
# Conditions: SIAE FP-Rh probe binding, at 9.66 µM, active compounds read high
# Chain of Sialate O-acetylesterase (Homo sapiens) (Q9HAT2 whole entry, looked up): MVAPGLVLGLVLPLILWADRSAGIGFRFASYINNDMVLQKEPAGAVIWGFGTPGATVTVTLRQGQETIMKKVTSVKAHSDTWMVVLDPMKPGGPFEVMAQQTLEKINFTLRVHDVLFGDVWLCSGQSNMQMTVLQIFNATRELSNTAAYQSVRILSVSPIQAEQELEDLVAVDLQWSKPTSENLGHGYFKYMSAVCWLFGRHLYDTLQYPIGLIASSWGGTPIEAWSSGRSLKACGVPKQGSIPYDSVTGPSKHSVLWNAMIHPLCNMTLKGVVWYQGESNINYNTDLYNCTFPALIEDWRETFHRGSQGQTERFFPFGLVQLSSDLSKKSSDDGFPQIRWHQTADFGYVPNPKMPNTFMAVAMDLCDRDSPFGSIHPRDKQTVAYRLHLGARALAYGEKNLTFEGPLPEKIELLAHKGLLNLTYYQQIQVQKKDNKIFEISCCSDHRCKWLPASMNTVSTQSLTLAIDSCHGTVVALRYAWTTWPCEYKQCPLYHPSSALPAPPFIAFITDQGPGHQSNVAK
row,Compound,inhibition
1,CN(c1ccc(O)cc1)c1nc(-c2cccnc2)cs1,7.08% (inactive)
2,Cn1c(CC(=O)Nc2ccc(F)cc2)nnc1SCC(=O)NC1CCCCC1,2.38% (inactive)
3,CC(=O)N1CCc2cc(S(=O)(=O)NCCC(=O)N3CCCC3)ccc21,-1.37% (inactive)
4,C=CCN1[C@H](CC(C)C)COc2cccc(N3CCCC3)c2S1(=O)=O,6.71% (inactive)
5,CCOC(=O)[C@]12CCCCC/C=C\1N(Cc1ccc(OC)cc1)C(=O)[C@H]2CC(=O)NCc1ccc(C)o1,4.67% (inactive)
6,COC(=O)[C@]12C[C@H](CC(=O)NCc3cccc4ccccc34)C(=O)N(CCc3ccc(OC)c(OC)c3)C1=C[C@H](C1CCCC1)O[C@@H]2C,-2.97% (inactive)
7,Cc1cccc(C)c1NC(=O)CN(C)C(=O)CCC(=O)c1ccccc1,19.1% (active)
8,O=c1[nH]n(-c2ccc([N+](=O)[O-])cc2)c(=O)c2ccccc12,31.2% (active)
9,COC(=O)C1=C(NC(=O)C(C)(C)C)CCS1,17.4% (active)
10,COC(=O)c1cccc(Cn2ccc3ccc(-c4ccc5ccn(C(=O)c6ccccc6C)c5c4)cc32)c1,12.8% (inactive)
11,CCCCNC(=O)C[C@@H]1C(=O)N(CCc2ccc(Cl)cc2)C2=CCCC[C@]21C(=O)OCC,-0.15% (inactive)
12,Cc1cc(NS(=O)(=O)c2ccc(NC(=O)CSc3nnc(SCc4ccc(F)cc4)s3)cc2)nc(C)n1,-8.85% (inactive)
13,C=CCN(C(=O)[C@@H](CCCC)[C@@H](O)c1ccc(Cl)cc1)c1ccccc1,-2.75% (inactive)
14,O=C(NC1CCCCN(Cc2cccc(C(F)(F)F)c2)C1=O)c1ccccc1I (stereo not given),8.59% (inactive)
15,CN(C)[C@H]1CCN(c2cccc3c2S(=O)(=O)N2CC[C@H](C2)O3)C1,-4.89% (inactive)
16,C=CCN1C(C(=O)OC)CN(Cc2cn(Cc3ccccc3)nn2)CCS1(=O)=O (stereo not given),5.02% (inactive)
17,COC(=O)CC1CCc2cc(C)cc(C(CC(C)C)NC(=O)[C@H](CC(C)C)NC(=O)OCc3ccccc3)c2O1 (stereo not given in full),4.19% (inactive)
18,O=C(CSc1ccc(Cl)cc1)NC1CC1,-0.71% (inactive)
19,CC(C)N1CCCCC(NC(=O)C(C)(C)C)C1=O (stereo not given),-4.73% (inactive)
20,COc1ccc(NS(=O)(=O)c2ccc(N3CCOCC3)c(NC(=O)c3ccccc3Br)c2)cc1,-4.27% (inactive)
21,CCOC(=O)C1=C(c2ccccc2)O/C(=C(/C(=O)OC)C(F)(F)F)S1,36% (active)
22,Cc1ccc(C(=O)C2CCN(CC(=O)NCCC(C)C)CC2)cc1,4.25% (inactive)
23,O=C(NCc1ccco1)/C(=C/c1cccc([N+](=O)[O-])c1)NC(=O)c1ccco1,-7.3% (inactive)
24,Nc1ncnc2c1ncn2[C@@H]1O[C@H](C(=O)N2CCCN(Cc3ccccc3F)CC2)[C@@H](O)[C@H]1O,-1.61% (inactive)
25,CC(=O)Nc1cccc(Nc2ccc(C#N)cc2)c1,7.95% (inactive)
